Compounds without any hit were thinned out: in the full panel of roughly 83,000, 20% have a hit.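 Testing used 96-well plates and a 48-hour single-concentration exposure. Example: -40 means 40% of the starting cells died.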 Calls of active or inactive are those of the source. How the source made its calls: active means growth percent below 10; inactive means the rest.
Columns and labels:
Test in all cases: NCI-60 one-dose screen, 48 h (100 = growth as untreated, 0 = no growth, -100 = all killed)
Conditions in all cases: 10 µM
SK-MEL-2 melanoma = system: SK-MEL-2 melanoma
EKVX NSCLC = system: EKVX NSCLC
SN12C renal = system: SN12C renal
UO-31 renal = system: UO-31 renal
TK-10 renal = system: TK-10 renal
ACHN renal = system: ACHN renal
CAKI-1 renal = system: CAKI-1 renal
A498 renal = system: A498 renal
CCRF-CEM leukemia = system: CCRF-CEM leukemia
MOLT-4 leukemia = system: MOLT-4 leukemia
SR leukemia = system: SR leukemia
RPMI-8226 leukemia = system: RPMI-8226 leukemia
OVCAR-8 ovarian = system: OVCAR-8 ovarian
OVCAR-4 ovarian = system: OVCAR-4 ovarian
SK-OV-3 ovarian = system: SK-OV-3 ovarian
IGROV1 ovarian = system: IGROV1 ovarian
OVCAR-3 ovarian = system: OVCAR-3 ovarian
HS 578T breast = system: HS 578T breast
NCI/ADR-RES ovarian = system: NCI/ADR-RES ovarian
OVCAR-5 ovarian = system: OVCAR-5 ovarian

Measured: growth

C[C@]12CC[C@H]3[C@@H](CCC4=CC(=O)CC[C@@]43C)[C@@H]1CC[C@@H]2c1csc(N)n1
inactive: SK-MEL-2 melanoma 62.9% | EKVX NSCLC 23.6% | SN12C renal 71.8% | UO-31 renal 44% | TK-10 renal 87.3% | ACHN renal 77.2% | CAKI-1 renal 47.3% | A498 renal 84.3% | CCRF-CEM leukemia 42.1% | MOLT-4 leukemia 27.7% | SR leukemia 26.4% | RPMI-8226 leukemia 19.1% | OVCAR-8 ovarian 46.5% | OVCAR-4 ovarian 23.1% | SK-OV-3 ovarian 89.1% | IGROV1 ovarian 87.3% | OVCAR-3 ovarian 63% | HS 578T breast 104% | NCI/ADR-RES ovarian 32.1%

CCCCCN(CCCCC)C(C)C(O)c1ccc2cc(Cl)c3ccccc3c2c1 (centres undefined)
inactive: SK-MEL-2 melanoma 87% | EKVX NSCLC 102% | SN12C renal 89.6% | UO-31 renal 70.6% | TK-10 renal 94.8% | ACHN renal 102% | CAKI-1 renal 87.4% | A498 renal 83.1% | CCRF-CEM leukemia 92.2% | MOLT-4 leukemia 98.6% | SR leukemia 84.7% | RPMI-8226 leukemia 84.1% | OVCAR-8 ovarian 99.9% | OVCAR-4 ovarian 105% | SK-OV-3 ovarian 88.8% | IGROV1 ovarian 98.3% | OVCAR-3 ovarian 97.4% | HS 578T breast 89.4% | NCI/ADR-RES ovarian 98.9%

COc1cc(Cn2c(-c3ccccc3)cc3c2-c2oncc2CC3)cc(OC)c1
active: UO-31 renal 9.92% | A498 renal -14.7% | SR leukemia 2.06% | SK-OV-3 ovarian 0.474% | IGROV1 ovarian 7.96% | OVCAR-3 ovarian -47.1% | HS 578T breast -6.35% | NCI/ADR-RES ovarian -19.5%
inactive: SK-MEL-2 melanoma 22.3% | EKVX NSCLC 43.7% | SN12C renal 24.3% | TK-10 renal 57.4% | ACHN renal 34.7% | CAKI-1 renal 18% | CCRF-CEM leukemia 11.3% | MOLT-4 leukemia 12.2% | RPMI-8226 leukemia 34.8% | OVCAR-8 ovarian 21.7% | OVCAR-5 ovarian 42.6% | OVCAR-4 ovarian 51.8%

CCSc1nc2c([nH]1)c(=O)n(C)c(=S)n2C
inactive: SK-MEL-2 melanoma 111% | EKVX NSCLC 95.5% | SN12C renal 107% | UO-31 renal 98.2% | TK-10 renal 101% | ACHN renal 102% | CAKI-1 renal 100% | A498 renal 108% | CCRF-CEM leukemia 100% | MOLT-4 leukemia 108% | SR leukemia 118% | RPMI-8226 leukemia 112% | OVCAR-8 ovarian 108% | OVCAR-4 ovarian 114% | SK-OV-3 ovarian 103% | IGROV1 ovarian 116% | OVCAR-3 ovarian 112% | HS 578T breast 115% | NCI/ADR-RES ovarian 105%

CC(C)CCN(CCCNc1c2c(nc3cc(Cl)ccc13)CCCC2)CCC(C)C
inactive: SK-MEL-2 melanoma 103% | EKVX NSCLC 54.4% | SN12C renal 71.6% | UO-31 renal 27.2% | TK-10 renal 78.1% | ACHN renal 92.4% | CAKI-1 renal 56.5% | A498 renal 59% | CCRF-CEM leukemia 61.6% | MOLT-4 leukemia 47% | RPMI-8226 leukemia 39.5% | OVCAR-8 ovarian 79.4% | OVCAR-4 ovarian 50.8% | SK-OV-3 ovarian 93.2% | IGROV1 ovarian 50.2% | OVCAR-3 ovarian 81.6% | HS 578T breast 76.1% | NCI/ADR-RES ovarian 74.3%

O=C(NNc1nc(N2CCCC2)nc(N2CCCC2)n1)c1ccccc1
inactive: SK-MEL-2 melanoma 101% | EKVX NSCLC 102% | SN12C renal 100% | UO-31 renal 81.7% | TK-10 renal 114% | ACHN renal 102% | CAKI-1 renal 116% | A498 renal 102% | CCRF-CEM leukemia 103% | MOLT-4 leukemia 68.4% | SR leukemia 70.8% | RPMI-8226 leukemia 106% | OVCAR-8 ovarian 104% | OVCAR-5 ovarian 100% | OVCAR-4 ovarian 106% | SK-OV-3 ovarian 121% | IGROV1 ovarian 103% | OVCAR-3 ovarian 108% | HS 578T breast 104% | NCI/ADR-RES ovarian 102%

CCN1CCOC1C(C)C (centres undefined)
inactive: SK-MEL-2 melanoma 95.3% | EKVX NSCLC 107% | SN12C renal 99.8% | UO-31 renal 79.5% | TK-10 renal 130% | ACHN renal 102% | CAKI-1 renal 98.2% | A498 renal 98.8% | CCRF-CEM leukemia 103% | MOLT-4 leukemia 94.3% | SR leukemia 81.7% | RPMI-8226 leukemia 106% | OVCAR-8 ovarian 108% | OVCAR-4 ovarian 113% | SK-OV-3 ovarian 100% | IGROV1 ovarian 108% | OVCAR-3 ovarian 111% | HS 578T breast 109% | NCI/ADR-RES ovarian 102%

O=[N+]([O-])c1ccc(S(=O)(=O)OCCCCOS(=O)(=O)c2ccc([N+](=O)[O-])cc2)cc1
inactive: SK-MEL-2 melanoma 115% | EKVX NSCLC 95.8% | SN12C renal 97% | UO-31 renal 90.1% | TK-10 renal 113% | ACHN renal 110% | CAKI-1 renal 97.9% | A498 renal 104% | MOLT-4 leukemia 94.7% | SR leukemia 100% | RPMI-8226 leukemia 106% | OVCAR-8 ovarian 108% | OVCAR-5 ovarian 103% | OVCAR-4 ovarian 108% | SK-OV-3 ovarian 115% | IGROV1 ovarian 115% | OVCAR-3 ovarian 105% | HS 578T breast 105% | NCI/ADR-RES ovarian 98.9%

COc1ccccc1CNCCCN1C(=O)c2ccc3c4c(ccc(c24)C1=O)C(=O)N(CCCNCCNCCCN)C3=O
active: SN12C renal 1.16% | MOLT-4 leukemia 1.36% | OVCAR-4 ovarian -94.8% | OVCAR-3 ovarian -14%
inactive: SK-MEL-2 melanoma 24.9% | EKVX NSCLC 37.9% | UO-31 renal 77.3% | TK-10 renal 60.6% | ACHN renal 51.5% | CAKI-1 renal 87.8% | A498 renal 60.9% | SR leukemia 13.6% | RPMI-8226 leukemia 60.8% | OVCAR-8 ovarian 12.4% | OVCAR-5 ovarian 65.9% | SK-OV-3 ovarian 52.8% | IGROV1 ovarian 13.4% | HS 578T breast 54.6% | NCI/ADR-RES ovarian 96.7%

Cn1cnc([N+](=O)[O-])c1Sc1nnc(-c2ccccc2)c(-c2ccccc2)n1
active: CAKI-1 renal -7.14% | CCRF-CEM leukemia 8.92%
inactive: SK-MEL-2 melanoma 73% | EKVX NSCLC 119% | SN12C renal 72.2% | UO-31 renal 55.3% | TK-10 renal 48.1% | ACHN renal 65.9% | A498 renal 97.9% | MOLT-4 leukemia 41% | RPMI-8226 leukemia 43.8% | OVCAR-8 ovarian 102% | OVCAR-5 ovarian 93.6% | OVCAR-4 ovarian 73.9% | SK-OV-3 ovarian 120% | IGROV1 ovarian 72% | OVCAR-3 ovarian 51.3% | NCI/ADR-RES ovarian 82.3%

O=C(c1ccccc1)C(Sc1ccccc1)c1ccccc1 (centres undefined)
inactive: SK-MEL-2 melanoma 62% | EKVX NSCLC 106% | SN12C renal 87.7% | UO-31 renal 79.9% | TK-10 renal 101% | ACHN renal 34.5% | CAKI-1 renal 82.5% | A498 renal 92.1% | CCRF-CEM leukemia 89.9% | MOLT-4 leukemia 67% | RPMI-8226 leukemia 81.7% | OVCAR-8 ovarian 86.8% | OVCAR-4 ovarian 78.7% | SK-OV-3 ovarian 103% | IGROV1 ovarian 83.8% | OVCAR-3 ovarian 109% | HS 578T breast 100% | NCI/ADR-RES ovarian 82.7%

CCOC(=O)c1cc2c(n1Cc1cc(OC)cc(OC)c1)-c1oncc1CC2
inactive: SK-MEL-2 melanoma 26.7% | EKVX NSCLC 34.5% | SN12C renal 40.9% | UO-31 renal 19.4% | TK-10 renal 53.2% | ACHN renal 47.1% | CAKI-1 renal 29.2% | A498 renal 24.9% | CCRF-CEM leukemia 13.2% | MOLT-4 leukemia 23.6% | SR leukemia 18% | RPMI-8226 leukemia 39.5% | OVCAR-8 ovarian 26.8% | OVCAR-5 ovarian 49% | OVCAR-4 ovarian 48.9% | IGROV1 ovarian 14.3%
active: SK-OV-3 ovarian 5.06% | OVCAR-3 ovarian -51.2% | HS 578T breast -1.17% | NCI/ADR-RES ovarian 0.862%

COc1c(C)c(C)c(OC)c2c1[nH]c(=O)c1c3cccnc3cn21
inactive: SK-MEL-2 melanoma 110% | EKVX NSCLC 100% | SN12C renal 99.5% | UO-31 renal 91.2% | TK-10 renal 117% | ACHN renal 114% | CAKI-1 renal 104% | A498 renal 120% | CCRF-CEM leukemia 101% | MOLT-4 leukemia 99.4% | SR leukemia 94.8% | RPMI-8226 leukemia 108% | OVCAR-8 ovarian 111% | OVCAR-5 ovarian 122% | SK-OV-3 ovarian 103% | OVCAR-3 ovarian 104% | HS 578T breast 99.5% | NCI/ADR-RES ovarian 110%

Cn1c(N)c(N=Cc2ccccc2)c(=O)n(C)c1=O
inactive: SK-MEL-2 melanoma 97.1% | EKVX NSCLC 100% | SN12C renal 104% | UO-31 renal 81.5% | TK-10 renal 117% | ACHN renal 104% | CAKI-1 renal 98% | A498 renal 116% | CCRF-CEM leukemia 112% | MOLT-4 leukemia 99.4% | SR leukemia 96.2% | RPMI-8226 leukemia 108% | OVCAR-8 ovarian 110% | OVCAR-5 ovarian 133% | OVCAR-4 ovarian 111% | SK-OV-3 ovarian 96.4% | IGROV1 ovarian 106% | OVCAR-3 ovarian 120% | HS 578T breast 100% | NCI/ADR-RES ovarian 110%

CCOc1nc(-c2ccccc2)cc2c(O)c(C(=O)N/N=C/c3ccc(OC)cc3)[nH]c(=O)c12
inactive: SK-MEL-2 melanoma 98.5% | EKVX NSCLC 99.7% | SN12C renal 114% | UO-31 renal 66.8% | TK-10 renal 120% | ACHN renal 100% | CAKI-1 renal 92.5% | A498 renal 132% | CCRF-CEM leukemia 91.8% | MOLT-4 leukemia 63% | RPMI-8226 leukemia 82.2% | OVCAR-8 ovarian 109% | OVCAR-5 ovarian 125% | OVCAR-4 ovarian 98.3% | SK-OV-3 ovarian 95.5% | IGROV1 ovarian 82.3% | OVCAR-3 ovarian 106% | HS 578T breast 96.8% | NCI/ADR-RES ovarian 105%

COc1cc(OC)cc(-c2n/c(=C\c3c(O)[nH]c4ccc(OC)cc34)cc3c2=Nc2ccccc2-3)c1
inactive: SK-MEL-2 melanoma 108% | EKVX NSCLC 96.6% | SN12C renal 107% | UO-31 renal 71.2% | TK-10 renal 125% | ACHN renal 114% | CAKI-1 renal 90.6% | A498 renal 90.6% | MOLT-4 leukemia 12.4% | RPMI-8226 leukemia 77.8% | OVCAR-8 ovarian 72.7% | OVCAR-5 ovarian 122% | OVCAR-4 ovarian 15.3% | SK-OV-3 ovarian 126% | IGROV1 ovarian 86.5% | OVCAR-3 ovarian 94.6% | HS 578T breast 95.3% | NCI/ADR-RES ovarian 69.4%
active: SR leukemia 9.3%

[O-]c1c[n+](-c2ccc(Cl)cc2)no1
inactive: SK-MEL-2 melanoma 102% | EKVX NSCLC 103% | SN12C renal 92.9% | UO-31 renal 84.8% | TK-10 renal 116% | ACHN renal 106% | CAKI-1 renal 108% | A498 renal 98.7% | CCRF-CEM leukemia 111% | MOLT-4 leukemia 102% | SR leukemia 97.9% | RPMI-8226 leukemia 101% | OVCAR-8 ovarian 106% | OVCAR-5 ovarian 96.7% | OVCAR-4 ovarian 82.1% | SK-OV-3 ovarian 105% | IGROV1 ovarian 80.7% | OVCAR-3 ovarian 104% | HS 578T breast 101% | NCI/ADR-RES ovarian 103%

Reference: PubChem BioAssay (NCI)
